Z-score data for 17 compounds are collected here from PubChem BioAssay.

Activity calls are given as the source filed them.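 How the source made its calls: active means z-score of at least 1.8 in each of two replicates, scored against plate mean and spread of sample wells; inactive means the rest.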

A short description of this assay: viability rescue of complex I mutant cybrids, primary screen, cell-based, galactose medium, ATP luminescence (AID 1645843).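 Further: positive z means more ATP and so rescue of galactose-driven cybrid death.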 The note with it: complex I mutant cybrid cells, 72 h, stronger effect = higher value.
For `CCC(Nc1ncc(C)c(-c2cnn(C)c2)n1)c1nc2ccc(C)cc2[nH]1` (configuration not stated), the z-score was -0.955 (inactive).
`Cn1cc(-c2cc(C(=O)N3CCc4ccccc4C3)c3cc(F)ccc3n2)cn1`: the z-score was 1 (inactive).
In the case of `CCCn1cc(-c2ccnc(NC(CC(C)(C)C)c3cccnc3)n2)c(C)n1` (configuration not stated) it was 1.13 (inactive).
As for `Cc1cc(NC(=O)Cn2ccc(-c3ccncc3)n2)n(-c2ccccn2)n1`, the z-score was 0.42 (inactive).
In the case of `Cc1ccc2c(C(=O)N3CCC(C)(C)C3)cc(-c3cnn(C(C)C)c3)nc2c1` it was -0.01 (inactive).
In the case of `Cc1ccc2c(=O)n(C3CC(C)(C)NC(C)(C)C3)cnc2c1C` it was -0.535 (inactive).
In the case of `COc1ccc(CC(=O)NCc2cccc(SC)c2)cc1` it was 0.19 (inactive).
In the case of `c1nc(-c2ccc3c(c2)OCCO3)c2sccc2n1`, the z-score is 0.225 (inactive).
In the case of `CCCCc1cn(C2CCN(C3CCCC(C)(C)C3)CC2)nn1` (configuration not stated) it was -0.56 (inactive); in that of `CCC1(CC)CC1C(=O)N1CCCCC1CCn1ccnc1C` (configuration not stated), -0.475 (inactive).
As for `Cc1ccc(CCC(=O)N(C)Cc2cnn(C(C)C)c2)cc1C`, the z-score was -0.565 (inactive).
On to `COc1ccccc1-c1noc(Cn2ncc3ccccc32)n1`, for which the z-score was 1.12 (inactive).
In the case of `O=C(Nc1cccc(-c2cscn2)c1)c1ccc2nccnc2c1` it was -0.95 (inactive).
As for `COc1cc(C)c(CNC(C)CCCC(C)(C)O)c(C)c1C` (configuration not stated), the z-score is -0.435 (inactive).
In the case of `Cc1ccccc1C1CCCN(C(=O)c2cc(C(C)C)no2)C1` (configuration not stated) it was 2.95 (active); in that of `CCCC[C@@H](N)C(=O)N1CCC(n2cc(CCCO)nn2)CC1`, -0.47 (inactive).
`O=C(c1cc(-c2cncnc2)nc2cc(F)ccc12)N1CCCC1Cc1cccnc1` (configuration not stated): the z-score was 0.765 (inactive).
